Assay results published in the supplement of paper PMC8728848.
The full list was thinned out, with the strongest signals kept by preference.

Columns and labels:
Test in all cases: glycan array binding signal (z-score within array); higher = stronger binding
Conditions in all cases: glycan notation: IUPAC condensed, linker removed; mutation: R82H, R255H
[1] = target: Gal(b1-4)GlcNAc(b1-3)Gal(b1-4)GlcNAc(b1-3)[Gal(b1-4)GlcNAc(b1-3)Gal(b1-4)GlcNAc(b1-6)]GalNAc
In short: (§1)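 The binding signal is a Z-score computed within each array. Data were drawn from 3228 arrays in the Consortium for Functional Glycomics database, restricted to those with a known protein sequence. Scores were averaged over arrays of the same protein sequence at different concentrations or buffers, and over linkers, and negative values can be taken as non-binding.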

Gal4S(b1-4)GlcNAc = target: Gal4S(b1-4)GlcNAc
In short: as §1

Gal6S(b1-3)GlcNAc6S = target: Gal6S(b1-3)GlcNAc6S
In short: as §1

[2] = target: GalNAc(a1-3)GalNAc(b1-3)Gal(a1-4)Gal(b1-4)Glc
In short: as §1

GalNAc(b1-3)GalNAc = target: GalNAc(b1-3)GalNAc
In short: as §1

GalNAc(b1-4)GlcNAc = target: GalNAc(b1-4)GlcNAc
In short: as §1

[3] = target: GalNAc(b1-4)GlcNAc(b1-3)GalNAc(b1-4)GlcNAc
In short: as §1

[4] = target: GlcA3S(b1-3)Gal(b1-4)GlcNAc(b1-3)Gal(b1-4)Glc
In short: as §1

[5] = target: GlcNAc(b1-2)Man(a1-3)[GlcNAc(b1-4)][GlcNAc(b1-2)Man(a1-6)]Man(b1-4)GlcNAc(b1-4)[Fuc(a1-6)]GlcNAc
In short: as §1

[6] = target: GlcNAc(b1-3)Gal(b1-4)GlcNAc(b1-3)Gal(b1-4)GlcNAc(b1-2)[GlcNAc(b1-3)Gal(b1-4)GlcNAc(b1-3)Gal(b1-4)GlcNAc(b1-6)]Man(a1-6)[GlcNAc(b1-3)Gal(b1-4)GlcNAc(b1-3)Gal(b1-4)GlcNAc(b1-2)Man(a1-3)]Man(b1-4)GlcNAc(b1-4)[Fuc(a1-6)]GlcNAc
In short: as §1

[7] = target: GlcNAc(b1-3)Gal(b1-4)GlcNAc(b1-3)Gal(b1-4)GlcNAc(b1-3)Gal(b1-4)GlcNAc(b1-2)Man(a1-3)[GlcNAc(b1-3)Gal(b1-4)GlcNAc(b1-3)Gal(b1-4)GlcNAc(b1-3)Gal(b1-4)GlcNAc(b1-2)Man(a1-6)]Man(b1-4)GlcNAc(b1-4)GlcNAc
In short: as §1

[8] = target: GlcNAc(b1-3)Gal(b1-4)GlcNAc(b1-3)Gal(b1-4)GlcNAc(b1-3)Gal(b1-4)GlcNAc(b1-2)[GlcNAc(b1-3)Gal(b1-4)GlcNAc(b1-3)Gal(b1-4)GlcNAc(b1-3)Gal(b1-4)GlcNAc(b1-6)]Man(a1-6)[GlcNAc(b1-3)Gal(b1-4)GlcNAc(b1-3)Gal(b1-4)GlcNAc(b1-3)Gal(b1-4)GlcNAc(b1-2)Man(a1-3)]Man(b1-4)GlcNAc(b1-4)[Fuc(a1-6)]GlcNAc
In short: as §1

[9] = target: GlcNAc(b1-3)Gal(b1-4)GlcNAc(b1-3)Gal(b1-4)GlcNAc(b1-3)Gal(b1-4)GlcNAc(b1-3)Gal(b1-4)GlcNAc(b1-2)Man(a1-3)[GlcNAc(b1-3)Gal(b1-4)GlcNAc(b1-3)Gal(b1-4)GlcNAc(b1-3)Gal(b1-4)GlcNAc(b1-3)Gal(b1-4)GlcNAc(b1-2)Man(a1-6)]Man(b1-4)GlcNAc(b1-4)GlcNAc
In short: as §1

[10] = target: GlcNAc(b1-3)Gal(b1-4)GlcNAc(b1-3)Gal(b1-4)GlcNAc(b1-3)Gal(b1-4)GlcNAc(b1-3)Gal(b1-4)GlcNAc(b1-2)Man(a1-3)[GlcNAc(b1-3)Gal(b1-4)GlcNAc(b1-3)Gal(b1-4)GlcNAc(b1-3)Gal(b1-4)GlcNAc(b1-3)Gal(b1-4)GlcNAc(b1-2)Man(a1-6)]Man(b1-4)GlcNAc(b1-4)[Fuc(a1-6)]GlcNAc
In short: as §1

[11] = target: GlcNAc(b1-3)Gal(b1-4)GlcNAc(b1-3)Gal(b1-4)GlcNAc(b1-3)Gal(b1-4)GlcNAc(b1-3)Gal(b1-4)GlcNAc(b1-2)[GlcNAc(b1-3)Gal(b1-4)GlcNAc(b1-3)Gal(b1-4)GlcNAc(b1-3)Gal(b1-4)GlcNAc(b1-3)Gal(b1-4)GlcNAc(b1-6)]Man(a1-6)[GlcNAc(b1-3)Gal(b1-4)GlcNAc(b1-3)Gal(b1-4)GlcNAc(b1-3)Gal(b1-4)GlcNAc(b1-3)Gal(b1-4)GlcNAc(b1-2)Man(a1-3)]Man(b1-4)GlcNAc(b1-4)[Fuc(a1-6)]GlcNAc
In short: as §1

[12] = target: GlcNAc(b1-3)Gal(b1-4)GlcNAc(b1-6)[Gal(b1-3)]GalNAc
In short: as §1

[13] = target: GlcNAc(b1-4)GlcNAc(b1-4)GlcNAc
In short: as §1

[14] = target: Man(a1-2)Man(a1-6)[Man(a1-3)]Man(a1-6)[Man(a1-2)Man(a1-2)Man(a1-3)]Man
In short: as §1

Man(a1-3)[Man(a1-6)]Man = target: Man(a1-3)[Man(a1-6)]Man
In short: as §1

[15] = target: Man(a1-3)[Man(a1-6)]Man(a1-6)[Man(a1-2)Man(a1-3)]Man(b1-4)GlcNAc(b1-4)GlcNAc
In short: as §1

Neu5Ac(a2-3)Gal = target: Neu5Ac(a2-3)Gal
In short: as §1

[16] = target: Neu5Ac(a2-3)Gal(b1-3)GlcNAc
In short: as §1

[17] = target: Neu5Ac(a2-3)Gal(b1-3)GlcNAc(b1-2)Man(a1-3)[Neu5Ac(a2-3)Gal(b1-3)GlcNAc(b1-2)Man(a1-6)]Man(b1-4)GlcNAc(b1-4)GlcNAc
In short: as §1

[18] = target: Neu5Ac(a2-3)Gal(b1-4)GlcNAc(b1-3)Gal(b1-4)GlcNAc(b1-3)Gal(b1-4)GlcNAc
In short: as §1

[19] = target: Neu5Ac(a2-3)Gal(b1-4)GlcNAc(b1-3)Gal(b1-4)GlcNAc(b1-3)[Neu5Ac(a2-3)Gal(b1-4)GlcNAc(b1-3)Gal(b1-4)GlcNAc(b1-6)]GalNAc
In short: as §1

[20] = target: Neu5Ac(a2-6)Gal(b1-4)GlcNAc(b1-3)GalNAc
In short: as §1

[21] = target: Neu5Ac(a2-6)Gal(b1-4)GlcNAc6S
In short: as §1

[22] = target: Neu5Ac(a2-8)Neu5Ac(a2-3)[GalNAc(b1-4)]Gal(b1-4)Glc
In short: as §1

B1: Gal 8 (Mus musculus), Q9JL15 (protein)
chain: MGGSHHHHHHGMASMLSLNNLQNIIYNPIIPYVGTITEQLKPGSLIVIRGHVPKDSERFQVDFQLGNSLKPRADVAFHFNPHFKRSSCIVCNTLTQEKWGWEEITYDMPFRKEKSFEIVFMVLKNKFQVAVNGRHVLLYAHRISPEQIDTVGIYGKVNIHSIGFRFSSASALPHTLGDLQSMETSALGLTQINRENIQKPGKLQLSLPFEARLNASMGPGRTVVIKGEVNTNARSFNVDLVAGKTRDIALHLNPHLNVKAFVRNSFLQDAWGEEERNITCFPFSSGMYFEMIIYCDVREFKVAINGVHSLEYKHRFKDLSSIDTLSVDGDIRLLDVRSW
glycan array binding signal (z-score) [1]: 0.053
glycan array binding signal (z-score) (Gal4S(b1-4)GlcNAc): -0.22
glycan array binding signal (z-score) (Gal6S(b1-3)GlcNAc6S): -0.186
glycan array binding signal (z-score) [2]: -0.214
glycan array binding signal (z-score) (GalNAc(b1-3)GalNAc): -0.259
glycan array binding signal (z-score) (GalNAc(b1-4)GlcNAc): -0.245
glycan array binding signal (z-score) [3]: -0.271
glycan array binding signal (z-score) [4]: -0.198
glycan array binding signal (z-score) [5]: -0.278
glycan array binding signal (z-score) [6]: 5.44
glycan array binding signal (z-score) [7]: 4.25
glycan array binding signal (z-score) [8]: 4.84
glycan array binding signal (z-score) [9]: 7.01
glycan array binding signal (z-score) [10]: 6.24
glycan array binding signal (z-score) [11]: 6.71
glycan array binding signal (z-score) [12]: -0.251
glycan array binding signal (z-score) [13]: -0.255
glycan array binding signal (z-score) [14]: -0.276
glycan array binding signal (z-score) (Man(a1-3)[Man(a1-6)]Man): -0.24
glycan array binding signal (z-score) [15]: -0.246
glycan array binding signal (z-score) (Neu5Ac(a2-3)Gal): -0.259
glycan array binding signal (z-score) [16]: -0.217
glycan array binding signal (z-score) [17]: 0.022
glycan array binding signal (z-score) [18]: -0.148
glycan array binding signal (z-score) [19]: -0.255
glycan array binding signal (z-score) [20]: -0.062
glycan array binding signal (z-score) [21]: -0.2
glycan array binding signal (z-score) [22]: -0.268
